Mito fusion act – blocks mitochondrial division or promotes mitochondrial fusion; S. cerevisiae fusion-defective mutant growth rescue, CellTiterGlo 48 h; Potency, µM (top dose mostly 46.1 µM), most hits filed as activators; 320,000 compounds, 0.23% hits; AID 485298; also: nearly all actives have a fitted effect of over 45% in size
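Yeast fusion mutant, YPEG (non-fermentable carbon), compound, 48 h at 37C non-permissive; CellTiterGlo added, 10 min RT, luminescence read. Rescued growth = division inhibition.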
TCR act – T cell receptor activation | Potency, µM (highest dose often 9.22 µM), hits mostly activators | primary human leukocytes, anti-CD3, IL-2 HTRF, 48 h | AID 504894 | 330,000 tested, under 10 active
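48 hr co-incubation of compounds, a-CD3 beads and primary human leukocytes; IL-2 quantified homogeneously by HTRF with anti-IL-2 K and d2 conjugates.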
BCR signal inh – blocks chronic active B-cell receptor signaling; ABC-DLBCL IkBa-CBG/CBR reporter, luminescence ratio, 4 h; Potency, µM (highest dose often 46.1 µM), usual class: inhibitors; 340,000 compounds, 0.05% hits; active = well fitted inhibition curve with a large enough effect in the signal ratio, with a control signal flat, not every such curve was filed as active; inconclusive = small, poorly fitted or top-dose-only effect, or effect the other way, or a change in a side signal; the % refers to the signal ratio
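TMD8 human ABC-DLBCL cells with doxycycline-inducible IκBα–green luciferase fusion and unfused red luciferase, in 0.5% FBS medium; compounds up to 46 uM, 4 h at 37C. Green/red luminescence ratio, filter-overlap corrected, fitted to concentration-response curves.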
PTHR1 ag – PTHR1 (human) receptor agonism. Q03431. HEK293 GP2 PTHR1 cells, GloSensor cAMP luminescence, 1 h. Potency, µM (top dose mostly 115 µM), actives largely listed as activators. 410,000 compounds, 0.075% hits; also: nearly all actives have a fitted effect of over 55% in size
Target sequence (Q03431 whole entry, looked up): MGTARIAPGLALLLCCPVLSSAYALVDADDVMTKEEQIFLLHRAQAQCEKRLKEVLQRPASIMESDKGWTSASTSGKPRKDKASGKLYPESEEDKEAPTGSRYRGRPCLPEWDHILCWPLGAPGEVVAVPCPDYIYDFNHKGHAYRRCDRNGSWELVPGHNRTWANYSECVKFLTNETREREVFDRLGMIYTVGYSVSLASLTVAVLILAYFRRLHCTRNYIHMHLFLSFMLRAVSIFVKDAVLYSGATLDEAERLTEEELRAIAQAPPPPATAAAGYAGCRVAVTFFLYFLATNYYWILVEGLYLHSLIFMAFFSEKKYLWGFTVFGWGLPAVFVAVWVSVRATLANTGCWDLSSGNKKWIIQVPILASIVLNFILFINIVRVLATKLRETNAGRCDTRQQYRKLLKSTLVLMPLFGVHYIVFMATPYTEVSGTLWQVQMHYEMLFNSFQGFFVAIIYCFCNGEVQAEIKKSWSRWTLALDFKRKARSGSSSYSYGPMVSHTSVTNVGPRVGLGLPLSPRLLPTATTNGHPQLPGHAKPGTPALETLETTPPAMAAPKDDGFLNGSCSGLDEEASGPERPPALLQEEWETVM
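HEK-293-derived GP2 cells expressing PTHR1 and a GloSensor cAMP reporter, 3,000/well, plated overnight, given luciferin plus IBMX (each 0.5 mM as added) for 1 h at 37 °C, then compound for 1 h at 37 °C. Luminescence was read after 15 min at room temperature.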
IL2 activator – activates IL-2 in a cell-based reporter assay | IL-2 activation reporter assay, cell-based qHTS; stimulated with anti-CD3/CD4/CD28 beads; in transgenic mouse T cells | activation, % (series mostly up to about 46 µM) | 360,000 compounds, 0.065% hits; in the data active = activation above about 50%; inconclusive = mostly about 30% to 49%
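Quantitative HTS in unstimulated transgenic mouse T cells, with memory T cells as non-tolerant control and PMA/ionomycin as tolerance-bypass control. Compound pretreatment lasted 60 minutes before 18 h bead stimulation; EGFP/DsRed fluorescence read.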
BRCA1 expr up – BRCA1 expression activation | MCF7-BRCA1-FFLuc reporter, luminescence, 48 h; response scale: scaled: vehicle 0%, 10 µM genistein 100% | Potency, µM (titrated, usually from 46.1 µM), usual class: activators | 380,000 compounds, 1.1% hits | AID 624202; also: nearly all actives have a fitted effect of over 80% in size
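MCF7-BRCA1-FFLuc, 2000 cells/well; 2 h attach, 37 °C/5% CO2; compound 48 h; luciferase substrate 15 min; luminescence end-point. Norm. to genistein 10 microM max activation and DMSO; concentration-response curves fitted.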
A number is an active result. Rows were chosen to be rich in hits. Some 1.3% of all compounds tested hit in one or more screens of this group. Unless noted, calls follow the shape of the dose curve; as a rule, active = well fitted curve in the direction sought with a large enough effect; inconclusive = small, poorly fitted or top-dose-only effect, or another doubt; inactive = no such curve, though single readings can be large; an effect the other way counts as inactive or inconclusive.

For COCCC1CCCCN1C(=O)c1ccc2nc(Cc3ccccc3F)oc2c1 (stereo not drawn) the results were Mito fusion act inactive, TCR act inactive, BCR signal inh inactive, PTHR1 ag inactive, IL2 activator inactive and BRCA1 expr up 7.94µM.
Screening Nc1nc(NCCc2ccccc2)nc(NCc2ccccc2)c1[N+](=O)[O-] returned Mito fusion act inactive, TCR act inactive, BCR signal inh inactive, PTHR1 ag inactive, IL2 activator inactive and BRCA1 expr up inactive.
`Cc1ccc([C@@H]2CC(=O)[C@@H]3CN(S(=O)(=O)c4ccc(C)cc4)[C@H](c4ccccc4)C[C@@H]3N2S(=O)(=O)c2ccc(C)cc2)cc1` gave PTHR1 ag inactive, IL2 activator inactive and BRCA1 expr up inactive.
For CC(/C=N/NC(=O)Cc1cccn1C)=C\c1ccccc1 the results were Mito fusion act inactive, TCR act inactive, BCR signal inh inactive, PTHR1 ag inactive, IL2 activator inactive and BRCA1 expr up 11µM.
Screening O=C(COc1ccc(Cl)cc1)Nc1cc(-c2ccccc2)no1 returned PTHR1 ag inactive.
`CC(C)(C)NC(=O)C(c1ccncc1)N(C(=O)Cn1nnc(-c2ccc(F)cc2)n1)c1ccc(F)cc1` (stereo not drawn) gave Mito fusion act inactive, TCR act inactive, BCR signal inh inactive, PTHR1 ag inactive, IL2 activator inactive and BRCA1 expr up inactive.
CCc1ccc(CNC(=O)c2ccc(CS(=O)(=O)Cc3ccccc3C)o2)cc1 was read as BCR signal inh inactive, PTHR1 ag inactive and BRCA1 expr up inactive.
Screening Cn1c(-c2ccc(F)cc2)cc2onc(-c3c(F)cccc3Cl)c2c1=O returned TCR act inactive, BCR signal inh inconclusive, PTHR1 ag inactive, IL2 activator inactive and BRCA1 expr up 2µM.
CN(C)c1ccc(/C=N/NC(=O)c2ccccn2)cc1 was read as Mito fusion act inactive, TCR act inactive, BCR signal inh inconclusive, PTHR1 ag inactive, IL2 activator inactive and BRCA1 expr up inactive.
For CSc1nc(-c2ccc(Cl)cc2)nn1S(=O)(=O)c1ccc(Cl)cc1 the results were Mito fusion act inactive, TCR act inactive, BCR signal inh inactive, PTHR1 ag inactive, IL2 activator inactive and BRCA1 expr up 10µM.
CCNC(=O)c1cc2c(c(-c3cccc(-c4ccccc4F)c3)n1)[C@@H](CCO)N(C(=O)CC)C2 was read as PTHR1 ag inactive, IL2 activator inactive and BRCA1 expr up inactive.
For O=C(NCc1ccco1)c1cc2c(s1)CCCCC2 the results were Mito fusion act inactive, TCR act inactive, BCR signal inh inconclusive, PTHR1 ag inactive, IL2 activator inactive and BRCA1 expr up 11.2µM.
COc1ccc(NC(=O)/C=C/c2ccc(Cl)cc2)cc1 was read as Mito fusion act 5.2µM.
Screening O=S(=O)(Cc1cc(-c2ccc(Cl)cc2)no1)c1ccccc1 returned Mito fusion act inactive, TCR act inactive, BCR signal inh inconclusive, PTHR1 ag inactive, IL2 activator inactive and BRCA1 expr up inconclusive.
Screening Cc1snc(SCC(=O)c2ccc(F)cc2)c1C#N returned Mito fusion act inactive, TCR act inactive, BCR signal inh inactive, PTHR1 ag inactive, IL2 activator inactive and BRCA1 expr up 8.9µM.
For O=C(COc1ccc2ccccc2c1)N1CCCC1 the results were Mito fusion act inactive, TCR act inactive, BCR signal inh inconclusive, PTHR1 ag inactive, IL2 activator inactive and BRCA1 expr up 11µM.
Screening Cc1ccc(SCc2nc3ccccc3[nH]2)cc1 returned Mito fusion act inactive, TCR act inactive, BCR signal inh inconclusive, PTHR1 ag inactive, IL2 activator inactive and BRCA1 expr up 3.55µM.
Screening COC(=O)c1sc2nc3c(cc2c1N)CCCC3 returned Mito fusion act inconclusive, TCR act inactive, BCR signal inh inconclusive, PTHR1 ag inactive, IL2 activator inactive and BRCA1 expr up inconclusive.
`CCOC(=O)Cc1csc(NC(=O)c2ccc(C)o2)n1` gave Mito fusion act inactive, TCR act inactive, BCR signal inh inactive, PTHR1 ag inactive, IL2 activator inactive and BRCA1 expr up inactive.

Bioassay records: PubChem BioAssay, National Center for Advancing Translational Sciences (NCATS)
